{"source": "PubChem BioAssay (NCI)", "note": "This is part of a sample that, as a whole, favours compounds with a hit. Of some 83,000 tested, about 20% had one in any assay.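 Percent growth is the endpoint: 0 to 100 indicates growth inhibition (40 means 60% inhibition), 0 means no net growth, and negative values indicate cell death.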 Calls of active or inactive are those of the source."}
{"test_system": "HCT-15 colon", "assay": "NCI-60 one-dose screen, 48 h (100 = growth as untreated, 0 = no growth, -100 = all killed)", "details": "10 µM unless noted", "description": "Growth inhibition of the HCT-15 human tumor cell line is measured as a screen for anti-cancer activity. Cells are grown in 96 well plates and exposed to the test compound for 48 hours. Compounds are tested at a single concentration, which is 10^-5 M for most compounds. The reported endpoint is percent growth (GI% or GIPRCNT), where numbers from 0 - 100% represent growth inhibition, and numbers from -100% - 0 represent cell death. For example, a value of 40 represents 60% growth inhibition. A value of 0 means no net growth occurred over the course of the experiment. A value of -40 indicates 40% of cells at the beginning of the experiment died by the end of the experiment. A value of -100 means all cells are dead at the end of the experiment.\nNCI-60 Human Tumor Cell Lines Screen was performed using the standard one-dose NCI protocol, which is described in more detail at https://dtp.cancer.gov/discovery_development/nci-60/default.htm.\nCompounds with GIPRCNT values below 10 were considered active. Activity score was based on GIPRCNT using the following formula: […]\nScore is 0 for GIPRCNT values of 100 or above, 50 for GIPRCNT values of 0, and 100 for GIPRCNT values of -100."}
{"smiles": "O=C1C(=O)c2ccc(Br)cc2-c2cc(Br)ccc21", "growth": "50.2% (inactive)"}
{"smiles": "COc1ccccc1[C@H]1c2[nH]c3ccccc3c2C[C@H]2C(=O)N(CCCCCCC(=O)NO)CC(=O)N12", "growth": "87.1% (inactive)"}
{"smiles": "C=C(C[C@](O)(C(=O)/C=C/c1ccc(Cl)cc1)C(=O)OC)c1ccccc1", "growth": "3.71% (active)"}
{"smiles": "O=C(Nc1ccc(Nc2ccncc2)cc1)c1ccc(Nc2ccnc3ccc([N+](=O)[O-])cc23)cc1[N+](=O)[O-]", "growth": "86.7% (inactive)"}
{"smiles": "N#Cc1cccc(/C=C(/C(=O)c2ccccc2)c2ccccc2)c1", "growth": "18.9% (inactive)"}
{"smiles": "N#CCCN(CCO)c1ccccc1", "growth": "102% (inactive)"}
{"smiles": "CSC1=Nc2c(c(C)c(-c3ccccc3)n2CCCN2CCCCC2)C2=NC(=O)C[C@H](C)N12", "growth": "81.2% (inactive)"}
{"smiles": "O=c1[nH]c(Cl)nc2c1cnn2-c1ccccc1", "growth": "94.7% (inactive)"}
{"smiles": "COc1cc2c(c(OC)c1OC)-c1ccc(NN(C(=O)c3ccccc3)C(=O)c3ccccc3)c(=O)cc1[C@@H](NC(C)=O)CC2", "note": "(tested in a mixture with another compound)", "growth": "48.8% (inactive)"}
{"smiles": "CC(C)(C)c1ccc(S(=O)(=O)O)s1", "growth": "107% (inactive)"}
{"smiles": "O=C(/C=C/c1ccccc1Cl)c1ccc(O)cc1", "growth": "37.5% (inactive)"}
{"smiles": "COc1ccc2c(c1)nc(N)c1c3cc(OC)c(OC)cc3cn21", "growth": "30.4% (inactive)"}
{"smiles": "COc1ccc(-n2nc3c(c2-c2ccc(OC)c(OC)c2)-c2oncc2CC3)cc1", "growth": "55.9% (inactive)"}
{"smiles": "Cc1cc(C(C)(C)c2cc(C)c(O)c(CN(C)C)c2)cc(CN(C)C)c1O", "growth": "80.8% (inactive)"}
{"smiles": "O=C(O)C(=O)O", "growth": "95% (inactive)"}
{"smiles": "O=[N+]([O-])c1ccc(N/N=C/c2c(O)ccc3ccccc23)nc1", "growth": "24.5% (inactive)"}
{"smiles": "Cc1ccc(C=C2C(Cl)=C(Cl)C(Cl)=C2Cl)cc1", "growth": "-69.5% (active)"}
{"smiles": "O=C(/C=C/c1ccc(O)c(O)c1)N1CCN(c2ccc(Cl)cc2)CC1", "growth": "48.5% (inactive)"}
{"smiles": "C[C@]12CC[C@@H]3c4ccc(O)c([N+](=O)[O-])c4CC[C@H]3[C@@H]1CC[C@@H]2NS(=O)(=O)c1ccc(C(F)(F)F)cc1", "growth": "18% (inactive)"}
{"smiles": "CC[N+](CC)(CCOCCOCC[N+](CC)(CC)Cc1ccc([N+](=O)[O-])cc1)Cc1ccc([N+](=O)[O-])cc1", "growth": "105% (inactive)"}
{"smiles": "Clc1ccc(-c2nc(-c3cccs3)no2)c(Cl)c1", "growth": "73.5% (inactive)"}
{"smiles": "CC(C)[C@]12O[C@H]1[C@@H]1O[C@]13[C@]1(O[C@H]1C[C@H]1C4=C(CC[C@@]13C)C(=O)OC4)[C@@H]2OC(=O)CN(C)C", "growth": "9.18% (active)"}
{"smiles": "O=C(COC(=O)[C@H](C[Se][Se]C[C@H](NC(=O)c1ccc(Br)cc1F)C(=O)OCC(=O)c1ccc(F)cc1)NC(=O)c1ccc(Br)cc1F)c1ccc(F)cc1", "growth": "-42.6% (active)"}
{"smiles": "C=C(C)[C@H]1CC/C(C)=C/CC[C@]2(C)O[C@H]2CC/C(COC(C)=O)=C\\C1=O", "growth": "109% (inactive)"}
{"smiles": "Cc1c(C(N)=O)sc2c1c(=O)n(Cc1ccccc1)c1nnc(S(=O)(=O)CC(=O)Nc3ccc(Cl)cc3)n21", "growth": "73.1% (inactive)"}
{"smiles": "CO[C@H]1/C=C/O[C@@]2(C)Oc3c(C)c(O)c4c(O)c(c(/C=N/N5C(C)CN(Cc6ccccc6)CC5C)c(O)c4c3C2=O)NC(=O)/C(C)=C\\C=C\\[C@H](C)[C@H](O)[C@@H](C)[C@@H](O)[C@@H](C)[C@H](OC(C)=O)[C@@H]1C", "note": "(stereo not given in full)", "growth": "57.5% (inactive)"}
{"smiles": "CSc1ncc2ncn(C3OC(CO)C(O)C3O)c2n1", "note": "(stereo not given)", "growth": "114% (inactive)"}
{"smiles": "C/C(=C\\CCc1ccoc1)CC/C=C(\\C)CCCN1CCC(CO)CC1", "growth": "25.5% (inactive)"}
{"smiles": "Fc1ccc(-c2nnc(-c3c(-c4ccc(F)cc4)nc4ncccn34)o2)cc1", "growth": "87.9% (inactive)"}
{"smiles": "S=C1SCN(Cc2ccccc2)CN1Cc1ccco1", "growth": "41.7% (inactive)"}
{"smiles": "CCCCC1Nc2nc(SC)n(C)c(=O)c2CN(Cc2ccccc2)C1=O", "note": "(stereo not given)", "growth": "81.9% (inactive)"}
{"smiles": "O=C(Cc1ccccn1)C(F)(F)C(F)(F)C(F)(F)F", "growth": "109% (inactive)"}
{"smiles": "Cc1cc(C)n(C(=O)c2nn(-c3ccc(Cl)cc3)cc2O)n1", "growth": "50.2% (inactive)"}
{"smiles": "COc1ccc(OC)c(NC(=O)c2cc3oc4ccccc4c3cc2O)c1", "growth": "96.7% (inactive)"}
{"smiles": "COc1ccc2c(c1)[nH]c(=O)c1c3cc(OC)c(OC)cc3cn21", "growth": "-6.44% (active)"}
{"smiles": "COc1cc(/C=C/C(=O)c2ccc(F)cc2)ccc1OCCCCCOc1cc2c(cc1OC)C(=O)N1CCCC1C=N2", "note": "(stereo not given)", "growth": "-3.47% (active)"}
{"smiles": "O=C1C2C3C=CC(O3)C2C(=O)N1Nc1ccccc1", "note": "(stereo not given)", "growth": "104% (inactive)"}
{"smiles": "COc1ccc(C2=NN(C(=O)c3cc(OC)c(OC)c(OC)c3)C(c3ccc(C#N)cc3)C2)cc1OC", "note": "(stereo not given)", "growth": "26.7% (inactive)"}
{"smiles": "Cc1c(C(N)=O)sc2c1C(=O)N(Cc1ccccc1)C1=NN=C(c3ccc(Cl)cc3)CN12", "growth": "22.6% (inactive)"}
{"smiles": "COc1cc(C2NC(c3ccc(Cl)cc3)C(C)/C(=N/NC(N)=S)C2C)cc(OC)c1OC", "note": "(stereo not given)", "growth": "81.9% (inactive)"}
